In PubChem BioAssay AID848 (Columbia University Molecular Screening Center, 2007):
The whole screen tested about 93,000 compounds, of which about 160 (0.17%) were called active. The full list was thinned out, with actives kept by preference. Unmarked numbers belong to inactive results.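 Rule for the calls: active = cell count reduction exceeding the screen mean by over 5 SD, scaled to untreated wells per plate (cut at about 78% in these data); inactive = the rest.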

experiment: HUVEC nuclei count loss under TNFa – imaging, Hoechst nuclei count, cytotoxicity control for VCAM1 expression modulator project, primary screen (AID 848); conditions: HUVEC TNFalpha-stimulated, at 2 µM, active compounds read high;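 note: cells counted after 24 h of TNF alpha exposure following the 1 h pretreatment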

Question: Which cell count reduction does the source give for CN(C)C(CNC(=O)CCCOc1ccccc1)c1ccco1 (stereo not given) here?
Answer: Its cell count reduction is -22.1%.

Question: Which cell count reduction does the source give for O=C1c2ccccc2C(=O)N1CC1c2ccccc2CCN1S(=O)(=O)c1ccccc1 (stereo not given) here?
Answer: Its cell count reduction is -14.8%.

Question: Which cell count reduction does the source give for CSc1ccc(C#N)cc1NC(=O)c1ccc(Cl)cc1 here?
Answer: The cell count reduction was -0.4%.

Question: With COc1ccc(CC(=O)Nc2ccc(-c3nnc(-c4ccc(C)cc4)o3)cc2)cc1 as the compound, how does the cell count reduction read?
Answer: Its cell count reduction is -17.7%.

Question: With Cc1cc(-c2cccs2)nc(-n2cccc2)n1 as the compound, how does the cell count reduction read?
Answer: The cell count reduction was 3.7%.

Question: With CNC(=S)NNC(=O)c1sccc1OCc1ccccc1 as the compound, how does the cell count reduction read?
Answer: The cell count reduction was -14.5%.

Question: For COc1ccc(CN2CCn3ncc(C(=O)Nc4ccc(Cl)cc4Cl)c3C2=O)cc1, which cell count reduction is on record?
Answer: Its cell count reduction is -5.8%.

Question: Which cell count reduction does the source give for c1ccc2c(CSCc3nc4ccccc4[nH]3)cccc2c1 here?
Answer: Its cell count reduction is -12.2%.

Question: Which cell count reduction does the source give for Cc1ccc(NC(=S)NC(=O)c2ccc(-c3ccccc3)cc2)c(C)c1 here?
Answer: Its cell count reduction is -14.1%.

Question: With CCNC(=S)N1CCN(C(=O)c2ccco2)CC1 as the compound, how does the cell count reduction read?
Answer: Its cell count reduction is 15%.

Question: For Cc1cc(C)c2cc(CN(Cc3nnnn3Cc3ccc(F)cc3)C3CCCC3)c(=O)[nH]c2c1, which cell count reduction is on record?
Answer: The cell count reduction was -8.7%.

Question: With COc1cccc2cc(C(=O)N3CCN(C(=O)c4ccccc4)CC3)c(=O)oc12 as the compound, how does the cell count reduction read?
Answer: The cell count reduction was -19.2%.

Question: With O=C(CSc1nc2ccccc2o1)N1c2ccccc2Sc2ccc(Cl)cc21 as the compound, how does the cell count reduction read?
Answer: The cell count reduction was 4.3%.

Question: With COc1ccc(C(=O)NC(=S)Nc2ccccc2N2CCN(S(C)(=O)=O)CC2)cc1OC as the compound, how does the cell count reduction read?
Answer: Its cell count reduction is -26.7%.

Question: Which cell count reduction does the source give for O=C(NC1CC1)c1ccc2c(c1)NC(=O)c1ccccc1S2 here?
Answer: Its cell count reduction is -13.8%.

Question: Which cell count reduction does the source give for C(=N/N1CCN(c2ccccc2)CC1)/c1cccs1 here?
Answer: The cell count reduction was -6.5%.

Question: With CSc1nc2ccccc2cc1/C=C(\C#N)c1ccc(Cl)cc1Cl as the compound, how does the cell count reduction read?
Answer: Its cell count reduction is -9%.

Question: Which cell count reduction does the source give for CCC(=O)Nc1ccc(C(=O)Nc2cccc(OC)c2)cc1 here?
Answer: Its cell count reduction is -29.2%.

Question: Which cell count reduction does the source give for O=C(CCl)NNc1cccc(Cl)n1 here?
Answer: The cell count reduction was -9%.

Question: Which cell count reduction does the source give for Cc1ccc(-n2nc(N)c3c(=O)oc(N(C)C)nc32)cc1 here?
Answer: Its cell count reduction is 5%.

Question: Which cell count reduction does the source give for CC(=O)N/C(=C/c1ccc(Cl)cc1)C(=O)NCCc1c[nH]c2ccccc12 here?
Answer: Its cell count reduction is -23.5%.

Question: Which cell count reduction does the source give for COCCn1c(SCc2nc3cc(OC)c(OC)cc3c(=O)[nH]2)nnc1-c1ccncc1 here?
Answer: The cell count reduction was -3.6%.

Question: With CCOc1cccc(SCc2noc(C(=O)NC(C)C)c2C(=O)O)c1 as the compound, how does the cell count reduction read?
Answer: Its cell count reduction is -41.1%.

Question: Which cell count reduction does the source give for Cc1ccc(N2CCN(C3=NC(=O)/C(=C\c4cccs4)S3)CC2)cc1 here?
Answer: Its cell count reduction is -5.4%.

Question: With CCOC(=O)N1CCC(N(CCOC)C(=O)Nc2ccc(C)c(C)c2)CC1 as the compound, how does the cell count reduction read?
Answer: Its cell count reduction is 10.5%.

Question: Which cell count reduction does the source give for CC(C)C(=O)Nc1cccc(NC(=S)NC(=O)C(c2ccccc2)c2ccccc2)c1 here?
Answer: Its cell count reduction is -31.2%.

Question: For Cc1cccc(N(C(=O)c2ccc(CN3CCOCC3)o2)C(C(=O)NC2CCCCC2)c2ccc(F)cc2)c1 (stereo not given), which cell count reduction is on record?
Answer: The cell count reduction was -36.1%.

Question: Which cell count reduction does the source give for O=C(Cc1ccc2c(c1)CCCC2)Nc1ccccc1Cl here?
Answer: The cell count reduction was 7.2%.

Question: With Cc1ccc(C2CC2C(=O)NN)cc1 (stereo not given) as the compound, how does the cell count reduction read?
Answer: Its cell count reduction is -10.3%.

Question: With CCCCNC(=O)CSc1nc2ccc(NC(=O)CSc3nnc(COc4ccccc4C)n3C)cc2s1 as the compound, how does the cell count reduction read?
Answer: Its cell count reduction is -20.8%.

Question: With O=C(NN1C(=O)C2C3C=CC(C4CC34)C2C1=O)c1ccc(Cl)cc1 (stereo not given) as the compound, how does the cell count reduction read?
Answer: Its cell count reduction is 5.4%.

Question: Which cell count reduction does the source give for COC(=O)c1ccc(C(=O)Nc2cc(Cl)ccc2Cl)cc1NC(=O)c1ccccc1C here?
Answer: The cell count reduction was -7.7%.

Question: For C=CCn1c(SCC(=O)c2c(N)n(C)c(=O)n(C)c2=O)nc2sc(CC)cc2c1=O, which cell count reduction is on record?
Answer: The cell count reduction was -45.1%.

Question: Which cell count reduction does the source give for CCCCOC(=O)Cn1c(=O)n(CC(=O)OCCCC)c2cc(C)ccc21 here?
Answer: The cell count reduction was -29.5%.

Question: With O=C1CSC(c2ccccc2)N1c1nc(-c2ccc(Cl)cc2Cl)cs1 (stereo not given) as the compound, how does the cell count reduction read?
Answer: Its cell count reduction is 12.4%.

Question: Which cell count reduction does the source give for CCOC(=O)C1=C(C)Nc2sc(C(=O)c3ccc(Br)cc3)c(N)c2C1c1ccc(C(=O)OC)cc1 (stereo not given) here?
Answer: The cell count reduction was -15.9%.

Question: Which cell count reduction does the source give for COC(=O)c1ccc(C2C(Oc3ccccc3C)C(=O)N2CCc2ccc(OC)c(OC)c2)cc1 (stereo not given) here?
Answer: Its cell count reduction is -15.9%.

Question: Which cell count reduction does the source give for COc1ccc(-c2c(C(C)=O)c(C)nc3sc4c(=O)n(-c5ccc(C)cc5)nnc4c23)cc1 here?
Answer: The cell count reduction was -14.8%.

Question: For COc1ccc(CCNC(=S)NC(=O)/C=C/c2ccc(C)cc2)cc1OC, which cell count reduction is on record?
Answer: Its cell count reduction is -29.7%.

Question: For Cc1ccc(S(=O)(=O)N(CC(=O)N2CCc3ccccc3C2)c2cccc(Cl)c2)cc1, which cell count reduction is on record?
Answer: The cell count reduction was 0%.

Question: For Cc1cc2[nH]ncc2cc1NC(=S)NC(=O)c1ccccc1, which cell count reduction is on record?
Answer: The cell count reduction was -6%.

Question: With O=C(CSc1nnc(-c2c[nH]c3ccccc23)o1)c1ccccc1 as the compound, how does the cell count reduction read?
Answer: Its cell count reduction is -13.6%.

Question: For Cc1nn(Cc2ccccc2Cl)c(C)c1NC(=O)Cn1nc([N+](=O)[O-])c(Cl)c1C, which cell count reduction is on record?
Answer: Its cell count reduction is 10.2%.

Question: Which cell count reduction does the source give for CCSc1nnc(-c2cc3c(s2)-c2ccccc2CC3)o1 here?
Answer: The cell count reduction was -4.1%.

Question: Which cell count reduction does the source give for Cc1cc(C)n2nc(C(=O)NC(C)(C)C)nc2n1 here?
Answer: The cell count reduction was 14.4%.
